Among all 7,900 compounds or so, about 400 (5.1%) showed an effect of 50% or more. What follows is part of a selection rich in strong results, with near analogues and random picks from the rest.
Each molecule was assayed against Parkinson's disease protein 7 (PARK7/DJ1) (human, UniProt Q99497) (assay: primary screen, percent inhibition; read as competition with a fluorescent probe by fluorescence polarization; higher = more effect of the substance). Settings: 100 µM.
Parkinson's disease protein 7 (PARK7/DJ1), sequence (Q99497 whole entry, looked up, the tested form may be a part): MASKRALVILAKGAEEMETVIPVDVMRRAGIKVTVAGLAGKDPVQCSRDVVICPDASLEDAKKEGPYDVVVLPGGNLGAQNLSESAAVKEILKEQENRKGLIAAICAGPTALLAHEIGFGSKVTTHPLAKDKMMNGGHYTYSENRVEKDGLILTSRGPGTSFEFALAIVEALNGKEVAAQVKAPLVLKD
Summary of the method: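 Fluorescence-polarization probe displacement (JYQ-107, 20 nM final, 2 h) after 2 h preincubation of PARK7 (0.2 μM final) with each fragment at 100 μM final. Read-out ex/em 480/520 nm; remaining activity derived from FP signal loss relative to reference controls.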
`CNC(=O)c1ccc(NC(=O)CCl)cc1` gave an Inhibition % of 16.6%. In the case of `CN(Cc1ccc(N(C)C)cc1)C(=O)CCl.Cl`, the Inhibition % is reported as 71.3%. In the case of `Cc1c(C#N)c(S)nc2c1CCC2`, the Inhibition % is reported as 15.1%. Molecule `C=CC(=O)NCc1ccc2c(c1)CCO2` has an Inhibition % of 9.41%. `CC(C)c1ccc(NC(=O)CCl)cc1` gave an Inhibition % of 95.8%. For `O=C(CCl)Nc1cccc2ncccc12`, the Inhibition % was 40.3%. For `Cl.ClCCn1cc(-c2ccccc2)cn1`, the Inhibition % was 6.06%. Molecule `O=C1OC[C@@H]2CN(Cc3ccccc3)C[C@H]12` (racemic) has an Inhibition % of 6.21%. In the case of `C=CC(=O)N1CCCCC1CS(C)(=O)=O` (centres unmarked), the Inhibition % is reported as 5.69%. With `CC(C)(C)OC(=O)c1cc2ccc(B3OC(C)(C)C(C)(C)O3)cc2[nH]1` the Inhibition % was 7.8%. Work on `COc1ccc(Cl)cc1NC(=O)CCl` yielded an Inhibition % of 14.9%. For `Cn1cc(NS(=O)(=O)C=Cc2ccccc2Cl)cn1`, the Inhibition % was 28.6%. `O=Cc1cccc(C(=O)O)c1O` gave an Inhibition % of 24.2%. `CCc1ccc(NC(=O)CCl)cc1` was tested, and the Inhibition % was 99.1%. `Cc1ccc2[nH]c3c(c2c1)CN(C(=O)n1ccnc1)CC3` gave an Inhibition % of 67.1%. `CCOc1cc(C)c(Cl)cc1S(=O)(=O)n1cnc(C)c1` was tested, and the Inhibition % was 5.28%. `COC(=O)Nc1ccc(S(=O)(=O)F)cc1` showed an Inhibition % of 34.7%. Molecule `COc1ccc(C)cc1S(=O)(=O)Oc1ccccn1` has an Inhibition % of 17%. In the case of `CN(C)c1ccc(CNC(=O)n2ccnc2)cc1`, the Inhibition % is reported as 97%. Work on `O=C(O)c1ccnc(S)c1` yielded an Inhibition % of 11.8%. Molecule `O=S(=O)(F)c1cccc(CO)c1` has an Inhibition % of 96.8%. In the case of `CS(=O)(=O)C(C#N)=Cc1cnn(-c2ccccc2)c1`, the Inhibition % is reported as 10.2%. For `CCOC(=O)c1ccc(NC(=O)CCl)cc1`, the Inhibition % was 56.5%. Molecule `O=C1NC(=O)C(CCS(=O)(=O)F)N1` (centres unmarked) has an Inhibition % of 97.6%. With `CCc1nccn1S(=O)(=O)c1cc(Cl)c(C)cc1OC` the Inhibition % was 4.53%. In the case of `C=CC(=O)N1CCN(c2ccc(C)o2)C(=O)C1`, the Inhibition % is reported as 5.39%. Molecule `Cc1ccc(S(=O)(=O)F)nn1` has an Inhibition % of 65.4%. `Cc1cc(C(=O)CCl)c(C)n1-c1nccs1` showed an Inhibition % of 4.37%. `Cc1ccc(Sc2ccc(NC(=O)CCl)cc2)c(C)c1` showed an Inhibition % of 25.5%. `CC(=O)Nc1cccc(NC(=O)CCl)c1` gave an Inhibition % of 19.2%. `O=C(CCl)Nc1ccc(Br)cc1F` gave an Inhibition % of 71.1%. With `Cc1ccc(B2OC(C)(C)C(C)(C)O2)c(C#N)c1` the Inhibition % was -0.714%. `CC(C)CN1CCN(c2ccc(C#N)nc2)C(C)C1=O` (centres unmarked) gave an Inhibition % of 5.84%. `O=C(CCl)N(c1ccccc1)C1CCS(=O)(=O)C1` (centres unmarked) showed an Inhibition % of 5.5%. For `CCN1CCN(c2ccc(NC(=O)CCl)cc2)CC1.Cl`, the Inhibition % was 37.8%. `N#Cc1ccc(N2CCOC(c3cccs3)C2)cn1` (centres unmarked) was tested, and the Inhibition % was 4.98%. `CN(Cc1cccc(Cl)c1)C(=O)CCl` showed an Inhibition % of 49.6%. Molecule `CS(=O)(=O)n1cnc2ccccc21` has an Inhibition % of 11.4%. `CC1CC(N2CCN(C)c3ccccc3C2)C(=O)O1` (centres unmarked) gave an Inhibition % of 0.987%. For `C=CC(=O)N1CCN(c2c(F)cccc2OC)CC1`, the Inhibition % was 12%. `O=C(NNS(=O)(=O)c1cccc(S(=O)(=O)F)c1)C1CCC1` gave an Inhibition % of 99.9%. Molecule `ClCCc1cscn1` has an Inhibition % of 5.31%. Work on `O=C(CCl)NCCOc1cccc(Cl)c1` yielded an Inhibition % of 17.8%. `COc1ccc(C(C)(C)C)cc1NC(=O)CCl` was tested, and the Inhibition % was 10.8%. Work on `O=C(O)CC1OCCCO1` yielded an Inhibition % of -4.03%. `O=C1NC(c2ccccc2)C12CCCC2` (centres unmarked) gave an Inhibition % of 3.32%. With `Cc1[nH]c2ccccc2c1C(=O)CCl` the Inhibition % was 6.53%. `Cc1csc(NC(=O)CCl)n1` showed an Inhibition % of -1.74%. `Cc1ccc(C)c(C(=O)Cn2cnc(C#N)n2)c1` showed an Inhibition % of -2.83%. Molecule `C=CC(=O)N(C)Cc1cnc(N(C)C)nc1` has an Inhibition % of 5.02%. With `Cl.NCc1cc(=O)[nH]c(S)n1` the Inhibition % was 27.5%. In the case of `CC(=O)Nc1nn(C)cc1S(=O)(=O)F`, the Inhibition % is reported as 14.8%. Work on `CN(C)C(=O)c1ccc(NC(=O)CCl)cc1` yielded an Inhibition % of 44.1%. Work on `Cc1cc(C)n(S(=O)(=O)N2CCCCC2)n1` yielded an Inhibition % of 7.02%. Work on `Cc1oncc1C(=O)CCl` yielded an Inhibition % of 40.2%. `O=C(O)c1ccc(CS)c(F)c1` was tested, and the Inhibition % was 82.7%. `Cc1ccc(CN2CCCN(C(=O)CCl)CC2)cc1.Cl` was tested, and the Inhibition % was 13%. Work on `Cl.O=C(CCl)Nc1ccc(CN2CCOCC2)cc1` yielded an Inhibition % of 40.1%. Work on `C=CC(=O)NC1COc2c(C)cccc2C1` (centres unmarked) yielded an Inhibition % of 10.9%. With `Cc1ccc(Oc2ccc(Cl)cc2NC(=O)CCl)cc1` the Inhibition % was 2.17%. With `N#CC1(CC2CO2)CCC1` (centres unmarked) the Inhibition % was 3.78%. For `C=CC(=O)NC(NC(=O)C=C)c1ccccc1F`, the Inhibition % was 14.4%.
